BRCT PPI red: qHTS Assay for Inhibitors of BRCT-Phosphoprotein Interaction (Red Fluorophore); Breast cancer type 1 susceptibility protein (Homo sapiens), P38398; BRCT-phosphopeptide binding, red fluorescence polarization; Potency, µM (highest dose often 76.9 µM), for the others: at the top dose activity change, negative = inhibition, actives largely listed as inhibitors; 75,000 compounds, 0.03% hits; AID 892, 2007; note: % is set by controls: 0 for no effect and ±100 for the full control effect
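Rhodamine-labelled pBACH1 10-mer (100 nM) bound to BRCT domain (100 nM) at pH 7.3; compounds incubated 12 min room temperature, polarization read. Free peptide defines full inhibition; unlabelled decapeptide titrated as control.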
HEK293 cAMP cs: qHTS Assay for Agonists of the Thyroid Stimulating Hormone Receptor: Activators of Intracellular cAMP Concentrations in Parental HEK 293; parental HEK293 CNG cAMP sensor, membrane potential fluorescence; 73,000 compounds, 2.5% hits; Potency, µM (titrated, usually from 57.1 µM), without a hit: at the highest dose activation, most hits filed as activators; note: potency is the fitted concentration of half-maximal effect; % of control where 0% means no effect; nearly all actives have a fitted effect of over 55% in size
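Counterscreen for endogenous-receptor signalling: CNG-channel HEK 293 cells report cAMP rise by membrane depolarization. After 60 min dye equilibration with 100 uM RO 20-1724, compounds incubated 30 min before bottom-read fluorescence at 590 nm.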
YjeE inh: qHTS Assay for Inhibitors of YjeE; tRNA threonylcarbamoyladenosine biosynthesis protein TsaE (Escherichia coli (strain …; purified YjeE enzyme, qHTS inhibition assay; Potency, µM; 71,000 compounds, 0.05% hits; AID 605, 2007
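Fluorescence polarization of a BODIPY Texas Red–ADP probe (2 uM) bound to purified YjeE (10 uM) was read after 15 min room-temperature incubation with compounds. Loss of polarization marks inhibitors; ADP serves as titrated control.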
DNA Pol III inh: qHTS Assay for Inhibitors of DNA Polymerase III Holoenzyme System; Potency, µM (series often up to 57.1 µM), for the others: at the highest dose activity change, negative = inhibition; reconstituted DNA polymerase III holoenzyme replication, biochemical; 71,000 compounds, 0.25% hits; note: potency is the fitted concentration of half-maximal effect; % is set by controls: 0 for no effect and ±100 for the full control effect
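Reconstituted *E. coli* holoenzyme (0.35 nM Pol III, 1 nM beta, 154 nM SSB, 2 nM primase) was preincubated with compound for 15 min at RT. Synthesis on 1.4 nM ssM13Gori ran 35 min, then was stopped with PicoGreen/EDTA and read as dsDNA fluorescence.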
BRCT PPI green: qHTS Assay for Inhibitors of BRCT-Phosphoprotein Interaction (Green Fluorophore); BRCA1 BRCT-phosphopeptide binding, green fluorescence polarization; Potency, µM (titrated, usually from 76.9 µM), for inactives: top-dose activity change, negative = inhibition, most hits filed as inhibitors; 75,000 compounds, 0.05% hits; Breast cancer type 1 susceptibility protein (Homo sapiens), P38398;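 note: potency is the fitted concentration of half-maximal effect; plate controls were peptide without protein for full effect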
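Compounds were incubated for 12 min at room temperature with a complex of 100 nM fluorescein-tagged pBACH1 decapeptide and 250 nM His-tagged BRCT protein. Buffer was phosphate pH 7.3 with EDTA, DTT and Tween 20. Disruption of binding lowers the polarization signal.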
TSHR ag: qHTS Assay for Agonists of the Thyroid Stimulating Hormone Receptor | HEK293-CNG-TSHR cells (CNG channel as cAMP sensor), membrane potential dye, cAMP | Potency, µM (doses to about 57.1 µM), inactives show at the top dose activation, usual class: activators | 73,000 compounds, 0.48% hits | AID 926, 2007; active = well fitted activation curve with a large enough effect in the main read-out, with a control signal flat, not every such curve was filed as active; inconclusive = small, poorly fitted or top-dose-only effect, or a change in a side signal; inactive = no such curve, though single readings can be large or run the other way; % of control where 0% means no effect;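 note: the control signal comes from parental cells without the receptor; potency is the fitted concentration of half-maximal effect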
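cAMP rise detected as CNG-channel membrane depolarization by fluorescent dye (emission 590 nm), 30 min after compound, following 60 min dye loading containing 100 uM RO 20-1724 at room temperature. Cells: TSHR/CNG HEK 293, with parental CNG HEK 293 as control.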
Starred values were filed as active, the others as inactive; i = inactive; ? = inconclusive; / = no result given; ! = repeats disagree; [ ] = remark or other dose. The list is not random: actives were taken first. Their share in the collection is about 3.2%. Unless noted, calls come from the whole dose curve; as a rule, active = well fitted curve in the direction sought with a large enough effect; inconclusive = small, poorly fitted or top-dose-only effect, or another doubt; inactive = no such curve, though single readings can be large; an effect the other way counts as inactive or inconclusive.

SMILES	BRCT PPI red	HEK293 cAMP cs	YjeE inh	DNA Pol III inh	BRCT PPI green	TSHR ag
O=C(c1[nH]o[n+](=O)c1C(=O)c1csc2ccccc12)c1csc2ccccc12	0%[15.4 µM]	9%[11.4 µM]	i	10%[11.4 µM]	0%[15.4 µM]	3%[11.4 µM]
Nc1ncn([C@@H]2O[C@@H](CO)[C@@H](O)[C@H]2O)c(=O)n1	/	-3%	i	-1%	/	1%
CC(=O)OC[C@@H]1O[C@H](CCON=C(C)C)C=C[C@@H]1OC(C)=O	2%[15.4 µM]	8%[11.4 µM]	/	/	0%[15.4 µM]	1%[11.4 µM]
CC(C)CC(c1nnnn1CC1CCCO1)N1CCN(C2CCCC2)CC1 (configuration not stated)	0%	28%	i	-6%	-1%	6%
C[C@@H]1C=C[C@](Cc2ccccc2)(C(=O)NCCN2CCOCC2)N1C(=O)c1ccccc1	0%	16µM*	i	-8%	-2%	?
c1ccc(-n2cccc2CNC2CCCCC2)cc1	-2%	25µM*	i	0%	-1%	?
c1cncc(CNc2nc(-c3cccnc3)nc3ccccc23)c1	-3%	-5%	i	-10%	1%	25µM*
COc1ccc(-c2nnc(SCC(=O)c3cc(C)n(Cc4cccs4)c3C)o2)cc1	-11%	?	i	?	4%	?
O=C1c2ccccc2C(=O)c2c(Nc3cc4c5c(ccc6c7ccc8c9c(cc(Nc%10cccc%11c%10C(=O)c%10ccccc%10C%11=O)c(c3c56)c97)-c3ccccc3C8=O)C(=O)c3ccccc3-4)cccc21	-3%[15.4 µM]	1%[11.4 µM]	i	-9%[11.4 µM]	0%[15.4 µM]	-14%[11.4 µM]
Cc1cc(C)n(-c2nc3ccccc3nc2N2CCOCC2)n1	0%	11%	i	1%	-1%	7%
CN1CCN(c2ncc3nc(-c4cccs4)c(=O)n(CCc4ccccc4)c3n2)CC1	1%	-1%	i	-3%	3%	4%
C=CCNc1nc2c(c(=O)n(C)c(=O)n2C)n1Cc1ccc(F)cc1	1%	25µM*	i	-3%	-2%	?
O=C(Nc1ccc(CN2CCOCC2)cc1)c1ccc(-c2ccc(Br)cc2)o1	0%	25µM*	i	-2%	-1%	?
Cc1cc(C)c(S(=O)(=O)Nc2ccccc2C(F)(F)F)c(C)c1	-2%	40µM*	i	0%	-1%	?
Cc1cc2c(C(C)C)c(O)c(O)c(C=O)c2c(O)c1-c1c(C)cc2c(C(C)C)c(O)c(O)c(C=O)c2c1O	-26%	2%	100µM*!	-14%	-17%	-11%
CCCCCCc1c(O)c2ccccc2[nH]c1=O	0%	11%	i	-6%	-1%	6%
Cn1ncc(C#N)c1/N=C/N(Cc1ccccc1)Cc1ccccc1	-1%	16µM*	i	-3%	2%	?
Cc1cc(OCC(=O)NCc2nc(-c3ccccc3)no2)c(C)cc1Br	-1%	32µM*	i	0%	-2%	?
COc1ccc(S(=O)(=O)Nc2ccc3c(c2)OCO3)cc1OC	0%	5%	i	-1%	-1%	14%
CC1CCCCN1c1nc(-c2ccncc2)nc2ccccc12 (configuration not stated)	-3%	25µM*	i	-1%	2%	?
O=C1CC(N2CCN(C3CCc4ccccc4C3)CC2)C(=O)N1c1ccccc1 (configuration not stated)	-1%	25µM*	i	-2%	-1%	?
COc1ccc(Oc2ncc3nc(C)c(=O)n(Cc4cccs4)c3n2)cc1	1%	?	i	-4%	6%	?
CCOC(=O)N1CCN(C(=O)Cn2ncc3ccccc32)CC1	-3%	?	i	25µM*	-2%	?
CCCNC(=O)OC[C@@H]1O[C@H](CCO/N=C\C[C@H]2C=C[C@H](OC(C)=O)[C@@H](COC(C)=O)O2)C=C[C@@H]1Oc1ccc(OC)cc1	1%[15.4 µM]	6%[11.4 µM]	/	/	0%[15.4 µM]	2%[11.4 µM]
COc1ccc(C/C(O)=C(\C#N)c2nc3ccccc3s2)cc1	1%	32µM*	i	-5%	-3%	?
SMILES	BRCT PPI red	HEK293 cAMP cs	YjeE inh	DNA Pol III inh	BRCT PPI green	TSHR ag
COCCn1c(=O)c(CCc2ccccc2)nc2cnc(N(C)C)nc21	0%	?	i	-5%	-2%	?
Nc1nnc(-c2ccco2)s1	0%	8%	i	3%	-2%	6%
CN1CCN(c2ncc3nc(-c4cc(F)cc(F)c4)c(=O)n(CCc4ccccc4)c3n2)CC1	-1%	-7%	i	7%	0%	4%
C=Cc1cccc(C)c1	1%	28%	i	-1%	0%	-2%
CC1(C)[C@@H](O)CC[C@@]2(C)[C@H]1CC[C@]1(C)[C@H]2C(=O)C=C2[C@@H]3C[C@@](C)(C(=O)O)CC[C@]3(C)CC[C@@]21C	/	?	i	-8%	/	?
Cc1cc(C)n(-c2nnc(C)n2/N=C/c2cc(Br)ccc2OCc2ccccc2)n1	0%	3.2µM*	i	0%[11.4 µM]	4%	?
c1ccc(-c2cnc(-c3ccc(-c4ncc(-c5ccccc5)o4)cc3)o2)cc1	0%[15.4 µM]	?	i	-7%[11.4 µM]	0%[15.4 µM]	?
COc1ccc(N(C(=O)c2ccco2)S(=O)(=O)c2cccs2)cc1	-1%	?	i	-7%	1%	?
FC(F)(F)c1cc(CO[C@H]2CCCN[C@H]2c2ccccc2)cc(C(F)(F)F)c1	1%	20µM*	i	-13%	2%	?
C[C@@](N)(/C=C\c1ccccc1)C(=O)O	0%[15.4 µM]	6%[11.4 µM]	i	-6%[11.4 µM]	0%[15.4 µM]	-3%[11.4 µM]
CC(=O)N(C(C)=O)c1ncc2c([nH]c3ccccc32)c1C#N	0%	25µM*	i	-5%	2%	?
NC(=O)CN1CCN(C(=O)NC2CCCCC2)CC1	-1%	25µM*	i	-2%	-1%	?
Cc1ccc(SC/C(O)=C(\C#N)c2nc3ccccc3s2)cc1	0%	?	i	-4%	-1%	?
Cc1cccc(C)c1-n1nnnc1SCSc1nnnn1-c1c(C)cccc1C	0%	16µM*	i	-1%	-1%	?
c1csc(CSc2nc3ccccc3s2)c1	1%	14%	i	2%	0%	7%
N#Cc1cc2c(nc1SCC(=O)Nc1nccs1)CCCCC2	1%	20µM*	i	5%	4%	?
